According to PubChem BioAssay (EPA / NIEHS):
Calls of active or inactive are those of the source. The calls were made as follows: active = hit-call score of the fitted dose curve at least 0.9, where 1 is the maximum; inactive = score below 0.9.

experiment: APR_HepG2_MitoMembPot_72hr: Apredica 72-hour HepG2 Assay for Mitochondrial Membrane Potential (AID 2282917); settings: imaging, actives raise or lower the signal
Summary of the method: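 Membrane potential read by MitoTracker Red CMXRos (250 nM, 30 min, pre-fixation) fluorescence imaging of HepG2 after 72 hr exposure. Ten concentrations, 0.39–200 uM, duplicate wells, 0.5% DMSO; fitted in both directions against DMSO baseline.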

Q: With `O=[N+]([O-])c1ccc(Oc2ccc(Cl)cc2Cl)cc1` as the molecule, how does the outcome read?
A: inactive

Q: For `Cn1cc(-c2ccccc2)c(=O)c(-c2cccc(C(F)(F)F)c2)c1`, which outcome is on record?
A: inactive

Q: For `CN(C)c1ccccc1`, which outcome is on record?
A: inactive

Q: For `Oc1ccccc1Cl`, which outcome is on record?
A: inactive

Q: For `C=CCc1ccc2c(c1)OCO2`, which outcome is on record?
A: inactive

Q: For `CCCCCCCCCCCCCN1CC(C)OC(C)C1` (stereo unspecified), which outcome is on record?
A: inactive

Q: With `Nc1cc(Cl)cc(C(=O)O)c1Cl` as the molecule, how does the outcome read?
A: inactive

Q: Which outcome does the source give for `Nc1ccc(Cl)cc1N` here?
A: inactive

Q: Which outcome does the source give for `CC(C)N(Cc1ccccc1)C(=O)C(C)(C)C` here?
A: inactive

Q: Which outcome does the source give for `ClCCOCCCl` here?
A: inactive

Q: With `CO[C@@H]1[C@H](OC(=O)NC(=O)CCl)CC[C@]2(CO2)[C@H]1[C@@]1(C)O[C@@H]1CC=C(C)C` as the molecule, how does the outcome read?
A: inactive

Q: For `CCOc1cccc(C2(N3CCN(c4ccccc4)CC3)CCC(C)CC2)c1` (stereo unspecified), which outcome is on record?
A: inactive

Q: For `CCC12COCN1COC2`, which outcome is on record?
A: inactive

Q: For `CS(=O)(=O)NC(=O)c1cc(Oc2ccc(C(F)(F)F)cc2Cl)ccc1[N+](=O)[O-]`, which outcome is on record?
A: inactive

Q: For `ClC1=C(Cl)C2(Cl)C3C(Cl)C=CC3C1(Cl)C2(Cl)Cl` (stereo unspecified), which outcome is on record?
A: inactive

Q: For `Cc1ccc([N+](=O)[O-])cc1`, which outcome is on record?
A: inactive

Q: With `O=C(N[C@H](c1ccccc1)[C@@H]1CN2CCC1CC2)c1c(Cl)ccc(C(F)(F)F)c1Cl` as the molecule, how does the outcome read?
A: inactive

Q: For `CCCCOC(=O)c1ccccc1C(=O)OCc1ccccc1`, which outcome is on record?
A: inactive

Q: With `O=C1CCCO1` as the molecule, how does the outcome read?
A: inactive

Q: Which outcome does the source give for `c1ccc(N=Nc2ccccc2)cc1` here?
A: inactive

Q: With `CN(C)[C@@H]1C(=O)C(C(N)=O)=C(O)[C@@]2(O)C(=O)C3=C(O)c4c(O)cccc4[C@@](C)(O)[C@H]3C[C@@H]12` as the molecule, how does the outcome read?
A: inactive

Q: Which outcome does the source give for `CCC(C)c1ccc(O)cc1` (stereo unspecified) here?
A: inactive

Q: With `c1ccc2c(c1)oc1ccccc12` as the molecule, how does the outcome read?
A: inactive

Q: Which outcome does the source give for `CCCSC(=O)N(CCC)CCC` here?
A: inactive

Q: For `CCCCCCCCn1sccc1=O`, which AC50 is on record?
A: 96.1 µM (active)

Q: Which outcome does the source give for `O=C(O)C1C2CCC(O2)C1C(=O)O` (stereo unspecified) here?
A: inactive

Q: For `Oc1ccc2ccc3cccc4ccc1c2c34`, which AC50 is on record?
A: 75.4 µM (active)

experiment: APR_HepG2_MitoticArrest_72hr: Apredica 72-hour HepG2 Assay for Mitotic Arrest (AID 2282918); settings: high-content imaging, actives raise or lower the signal
Summary of the method: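 Read-out is phospho-histone H3 immunofluorescence with Hoechst nuclear segmentation, imaged at 20x. Human HepG2 liver cells received ten concentrations (0.39–200 uM, final DMSO 0.5% v/v) for 72 hr before fixation. Gain or loss of signal was fitted relative to DMSO.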

Q: For `O=[N+]([O-])c1ccc(Oc2ccc(Cl)cc2Cl)cc1`, which AC50 is on record?
A: 71 µM (active)

Q: Which outcome does the source give for `Cn1cc(-c2ccccc2)c(=O)c(-c2cccc(C(F)(F)F)c2)c1` here?
A: inactive

Q: For `CN(C)c1ccccc1`, which outcome is on record?
A: inactive

Q: For `Oc1ccccc1Cl`, which outcome is on record?
A: inactive

Q: For `C=CCc1ccc2c(c1)OCO2`, which outcome is on record?
A: inactive

Q: For `CCCCCCCCCCCCCN1CC(C)OC(C)C1` (stereo unspecified), which outcome is on record?
A: inactive

Q: With `Nc1cc(Cl)cc(C(=O)O)c1Cl` as the molecule, how does the outcome read?
A: inactive

Q: For `Nc1ccc(Cl)cc1N`, which AC50 is on record?
A: 2.4 µM (active)

Q: For `CC(C)N(Cc1ccccc1)C(=O)C(C)(C)C`, which outcome is on record?
A: inactive

Q: With `ClCCOCCCl` as the molecule, how does the outcome read?
A: inactive

Q: Which outcome does the source give for `CO[C@@H]1[C@H](OC(=O)NC(=O)CCl)CC[C@]2(CO2)[C@H]1[C@@]1(C)O[C@@H]1CC=C(C)C` here?
A: inactive

Q: With `CCOc1cccc(C2(N3CCN(c4ccccc4)CC3)CCC(C)CC2)c1` (stereo unspecified) as the molecule, how does the outcome read?
A: inactive

Q: Which AC50 does the source give for `CCC12COCN1COC2` here?
A: 83.2 µM (active)

Q: Which outcome does the source give for `CS(=O)(=O)NC(=O)c1cc(Oc2ccc(C(F)(F)F)cc2Cl)ccc1[N+](=O)[O-]` here?
A: inactive

Q: Which AC50 does the source give for `ClC1=C(Cl)C2(Cl)C3C(Cl)C=CC3C1(Cl)C2(Cl)Cl` (stereo unspecified) here?
A: 51.3 µM (active)

Q: Which outcome does the source give for `Cc1ccc([N+](=O)[O-])cc1` here?
A: inactive

Q: For `O=C(N[C@H](c1ccccc1)[C@@H]1CN2CCC1CC2)c1c(Cl)ccc(C(F)(F)F)c1Cl`, which AC50 is on record?
A: 24 µM (active)

Q: Which outcome does the source give for `CCCCOC(=O)c1ccccc1C(=O)OCc1ccccc1` here?
A: inactive

Q: For `O=C1CCCO1`, which outcome is on record?
A: inactive

Q: For `c1ccc(N=Nc2ccccc2)cc1`, which outcome is on record?
A: inactive

Q: Which outcome does the source give for `CN(C)[C@@H]1C(=O)C(C(N)=O)=C(O)[C@@]2(O)C(=O)C3=C(O)c4c(O)cccc4[C@@](C)(O)[C@H]3C[C@@H]12` here?
A: inactive

Q: Which outcome does the source give for `CCC(C)c1ccc(O)cc1` (stereo unspecified) here?
A: inactive

Q: For `c1ccc2c(c1)oc1ccccc12`, which AC50 is on record?
A: 0.0888 µM (active)

Q: Which outcome does the source give for `CCCSC(=O)N(CCC)CCC` here?
A: inactive

Q: With `CCCCCCCCn1sccc1=O` as the molecule, how does the AC50 read?
A: 3.77 µM (active)

Q: Which AC50 does the source give for `O=C(O)C1C2CCC(O2)C1C(=O)O` (stereo unspecified) here?
A: 19.6 µM (active)

Q: Which AC50 does the source give for `Oc1ccc2ccc3cccc4ccc1c2c34` here?
A: 63.9 µM (active)

experiment: APR_HepG2_MicrotubuleCSK_72hr: Apredica 72-hour HepG2 Assay for Microtubule CSK Stabilty (AID 2282919); settings: HepG2 microtubule cytoskeleton, high-content imaging, actives raise or lower the signal
Summary of the method: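 High-content imaging of alpha-tubulin staining in fixed HepG2 cells after 72 hr treatment with ten concentrations from 0.39 to 200 uM (0.5% DMSO). Fitting was bidirectional against DMSO; taxol served as positive control.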

Q: With `O=[N+]([O-])c1ccc(Oc2ccc(Cl)cc2Cl)cc1` as the molecule, how does the outcome read?
A: inactive

Q: With `Cn1cc(-c2ccccc2)c(=O)c(-c2cccc(C(F)(F)F)c2)c1` as the molecule, how does the outcome read?
A: inactive

Q: With `CN(C)c1ccccc1` as the molecule, how does the outcome read?
A: inactive

Q: With `Oc1ccccc1Cl` as the molecule, how does the outcome read?
A: inactive

Q: Which outcome does the source give for `C=CCc1ccc2c(c1)OCO2` here?
A: inactive

Q: Which outcome does the source give for `CCCCCCCCCCCCCN1CC(C)OC(C)C1` (stereo unspecified) here?
A: inactive

Q: With `Nc1cc(Cl)cc(C(=O)O)c1Cl` as the molecule, how does the outcome read?
A: inactive

Q: With `Nc1ccc(Cl)cc1N` as the molecule, how does the AC50 read?
A: 3.83 µM (active)

Q: With `CC(C)N(Cc1ccccc1)C(=O)C(C)(C)C` as the molecule, how does the outcome read?
A: inactive

Q: With `ClCCOCCCl` as the molecule, how does the outcome read?
A: inactive

Q: For `CO[C@@H]1[C@H](OC(=O)NC(=O)CCl)CC[C@]2(CO2)[C@H]1[C@@]1(C)O[C@@H]1CC=C(C)C`, which outcome is on record?
A: inactive

Q: For `CCOc1cccc(C2(N3CCN(c4ccccc4)CC3)CCC(C)CC2)c1` (stereo unspecified), which outcome is on record?
A: inactive

Q: Which outcome does the source give for `CCC12COCN1COC2` here?
A: inactive

Q: For `CS(=O)(=O)NC(=O)c1cc(Oc2ccc(C(F)(F)F)cc2Cl)ccc1[N+](=O)[O-]`, which outcome is on record?
A: inactive

Q: Which AC50 does the source give for `ClC1=C(Cl)C2(Cl)C3C(Cl)C=CC3C1(Cl)C2(Cl)Cl` (stereo unspecified) here?
A: 88.5 µM (active)

Q: For `Cc1ccc([N+](=O)[O-])cc1`, which outcome is on record?
A: inactive

Q: Which outcome does the source give for `O=C(N[C@H](c1ccccc1)[C@@H]1CN2CCC1CC2)c1c(Cl)ccc(C(F)(F)F)c1Cl` here?
A: inactive

Q: For `CCCCOC(=O)c1ccccc1C(=O)OCc1ccccc1`, which outcome is on record?
A: inactive

Q: With `O=C1CCCO1` as the molecule, how does the outcome read?
A: inactive

Q: For `c1ccc(N=Nc2ccccc2)cc1`, which outcome is on record?
A: inactive

Q: With `CN(C)[C@@H]1C(=O)C(C(N)=O)=C(O)[C@@]2(O)C(=O)C3=C(O)c4c(O)cccc4[C@@](C)(O)[C@H]3C[C@@H]12` as the molecule, how does the outcome read?
A: inactive

Q: Which outcome does the source give for `CCC(C)c1ccc(O)cc1` (stereo unspecified) here?
A: inactive

Q: With `c1ccc2c(c1)oc1ccccc12` as the molecule, how does the outcome read?
A: inactive

Q: For `CCCSC(=O)N(CCC)CCC`, which outcome is on record?
A: inactive

Q: Which outcome does the source give for `CCCCCCCCn1sccc1=O` here?
A: inactive

Q: With `O=C(O)C1C2CCC(O2)C1C(=O)O` (stereo unspecified) as the molecule, how does the outcome read?
A: inactive

Q: With `Oc1ccc2ccc3cccc4ccc1c2c34` as the molecule, how does the AC50 read?
A: 85.4 µM (active)
